These results are taken from PubChem BioAssay (NCI).

The panel holds about 83,000 compounds, 20% with a hit somewhere; the sample as a whole holds those more often.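 Testing used 96-well plates and a 48-hour single-concentration exposure. Example: -40 means 40% of the starting cells died.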 Calls of active or inactive are those of the source. Rule for the calls: active = growth percent below 10; inactive = the rest.

The test system of this assay is HL-60(TB) leukemia. In words: NCI-60 one-dose screen, 48 h (100 = growth as untreated, 0 = no growth, -100 = all killed). As to conditions: 10 µM unless noted.
In the case of `N#CCNc1ccccc1N`, the growth is 95.2% (inactive).
With `CCOC(=O)c1c2c(c(C)n1Cc1ccccc1)-c1nc(N)ncc1CC2`, the growth is 96.2% (inactive).
Next, `COC(=O)C(C)[C@H]1CC[C@@H]2[C@]1(C)CC=C1[C@]23C=C[C@]2(C[C@@H](OC(C)=O)CC[C@]12C)C(C(=O)OC)C3C(=O)OC` (some centres not stated): 66.9% (inactive); `C[C@H](C(=O)N[C@@H](Cc1ccc(-c2ccccc2)cc1)C(=O)NC1CC(C)(C)NC(C)(C)C1)c1ccc(-c2ccccc2)c(F)c1`: -59.1% (active).
Regarding `O=C(O)c1nn(-c2ccc(Cl)cc2)nc1N1CCCC1`, the growth was 97% (inactive).
Under `O=C1c2ccccc2C(=O)c2c1ccc1c(=O)n(-c3ccccc3C(F)(F)F)nnc21` stands -42% (active).
For `CC(=O)N1N=C(c2ccc(Cl)cc2)CC1c1sc(Cl)nc1Cl` (configuration not stated), the growth was 89.5% (inactive).
For the compound `Nc1c(C(=O)Nc2cccc(C(F)(F)F)c2)sc2nc3c(cc12)C(O)CCC3` (configuration not stated), the growth was -0.216% (active).
Under `CCCCOc1nc2ccc(Cl)cc2cc1/C=C/C(=O)/C=C/c1ccc(OC)cc1` stands 89.5% (inactive); under `CC1CCN(CCCCCOc2ccc3oc4ccc(Cl)cc4c(=O)c3c2)CC1`, 39.6% (inactive).
Next, `COc1ccc2c(c1)CC=C1[C@@H]2CC[C@]2(C)C(=O)/C(=N/O)C[C@@H]12`: 53.4% (inactive).
Under `C/C=C/CC(C)C(O)C1C(=O)NC(CC)C(=O)N(C)CC(=O)N(C)C(CC(C)C)C(=O)NC(C(C)C)C(=O)N(C)C(CC(C)C)C(=O)NC(C)C(=O)NC(C)C(=O)N(C)C(CC(C)C)C(=O)N(C)C(CC(C)C)C(=O)N(C)C(C(C)C)C(=O)N1C` (configuration not stated) stands -9.23% (active).
